LmPK inhibitor: inhibitors of Leishmania mexicana pyruvate kinase. Q27686. purified LmPK, Kinase-Glo ATP luminescence, 1 h. Potency, µM (highest dose often 57.5 µM), for the others: at the top dose activity change, negative = inhibition, actives largely listed as inhibitors. 0.37% of 290,000 active. AID 1721; further: potency means the concentration at half of the fitted maximal effect; on the % scale 0 is the no-effect control and ±100 the full control effect
Target sequence (Q27686 whole entry, looked up): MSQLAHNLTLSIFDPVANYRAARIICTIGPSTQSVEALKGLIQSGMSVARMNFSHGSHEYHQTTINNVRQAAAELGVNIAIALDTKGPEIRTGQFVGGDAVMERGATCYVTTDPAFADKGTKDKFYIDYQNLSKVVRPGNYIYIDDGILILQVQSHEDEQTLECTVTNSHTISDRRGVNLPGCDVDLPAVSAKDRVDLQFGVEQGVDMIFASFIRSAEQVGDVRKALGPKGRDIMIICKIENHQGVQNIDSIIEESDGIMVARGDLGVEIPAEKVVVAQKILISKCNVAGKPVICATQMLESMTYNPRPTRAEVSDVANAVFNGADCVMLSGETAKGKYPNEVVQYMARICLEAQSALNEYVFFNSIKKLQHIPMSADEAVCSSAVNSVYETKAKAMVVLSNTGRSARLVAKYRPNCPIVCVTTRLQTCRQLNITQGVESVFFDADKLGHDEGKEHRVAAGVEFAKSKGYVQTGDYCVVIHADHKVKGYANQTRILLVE
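ATP generated from ADP (0.1 mM) and PEP (0.5 mM) by 0.1 nM LmPK over 1 h at room temperature (pH 7.2 imidazole buffer) was detected by coupled luciferase luminescence. Values were normalized to uninhibited and no-enzyme wells.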
CHX counter: affects cycloheximide protein synthesis inhibition readout, counter-screen; cell reporter, cycloheximide protein synthesis inhibition counterscreen; max response, %; 12% of 300,000 active; in the data active means max response mostly above about 13%, no sharp cut-off; inactive means mostly below about 14%; further: read at 38.3 µM for the half of the compounds with a filed dose; 0% is about no effect
Shiga toxin inh: Shiga toxin inhibition. Vero cells, Shiga toxin protein synthesis inhibition reporter. inhibition, % at 38.7 µM. 9.2% of 290,000 active. AID 2315; in the data active means inhibition mostly above about 28%, no sharp cut-off; inactive means mostly below about 43%; further: 0% is about no effect
Tb PYK inh: inhibitors of Trypanosoma brucei pyruvate kinase. 0.12% of 410,000 active. Potency, µM (series often up to 76.8 µM), without a hit: at the highest dose activity, negative = inhibition, usual class: inhibitors. Q57TT1. TbPYK enzyme, Kinase-Glo Plus ATP luminescence, 45 min; further: potency means the concentration at half of the fitted maximal effect; on the % scale 0 is the no-effect control and ±100 the full control effect; nearly all actives have a fitted effect of over 50% in size
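Assay buffer: 50 mM TEA pH 7.2, 100 mM KCl, 10 mM MgCl2, 0.05% BSA, 0.01% Tween-20. Pyruvate kinase from T. brucei plus substrate met compound, then ADP (130 uM final). Luminescence was read post 45 min RT.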
RE007 growth inh: less growth of the S. pombe RE007 Vpr strain; Potency, µM (doses to about 92.2 µM), for inactives: at the top dose activity change, negative = less growth, most hits filed as inhibitors; S. pombe RE007 Vpr strain, BacTiter-Glo ATP luminescence, 24 h; 0.21% of 360,000 active; active means well fitted falling curve with a large enough effect; inconclusive means small, poorly fitted or top-dose-only effect; inactive means no such curve, though single readings can be large or run the other way; further: potency means the concentration at half of the fitted maximal effect; on the % scale 0 is the no-effect control and ±100 the full control effect; nearly all actives have a fitted effect of over 50% in size
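Fission yeast strain RE007, carrying one chromosomally integrated HIV-1 vpr copy, was seeded at OD 0.01 in PMG+AL medium with 23 nL pinned compound. After 24 h at 30 °C and 99% humidity, viability was read by BacTiter-Glo luminescence.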
Giardia FBPA inh: blocks Giardia fructose-bisphosphate aldolase activity | A8B2U2 | purified Giardia FBPA | Potency, µM (doses to about 59.6 µM), without a hit: at the highest dose activity, negative = inhibition, actives largely listed as inhibitors | 0.71% of 290,000 active | AID 2451; further: potency means the concentration at half of the fitted maximal effect; on the % scale 0 is the no-effect control and ±100 the full control effect; nearly all actives have a fitted effect of over 55% in size
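Giardia FBPA (40 nM reagent) was preincubated 10 min at RT with compound (up to 57.5 uM final), then substrate plus GAPDH/TPI/NAD/arsenate coupling system with diaphorase/resazurin was added; resorufin fluorescence (525/598 nm) was read after 20 min.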
The depositor's hits bear a star; ? = inconclusive; . = not tested or not shown. The full list was thinned out, with hits kept by preference. Unless noted, the call rests on the fitted dose curve; in most records, active means well fitted curve in the direction sought with a large enough effect; inconclusive means small, poorly fitted or top-dose-only effect, or another doubt; inactive means no such curve, though single readings can be large; an effect the other way counts as inactive or inconclusive.

SMILES	LmPK inhibitor	CHX counter	Shiga toxin inh	Tb PYK inh	RE007 growth inh	Giardia FBPA inh
CCOc1ccccc1C(=O)NN1C(=O)C2CCCCC2C1=O (stereo unspecified)	-2%	-3	-6	2%	-21%	1%
O=C(NC1CCCC1)c1cccc(Oc2ccccc2)c1	2%	23*	78*	-10%	15%	-1%
Cc1ccccc1NC(=S)Nc1cccc2cnccc12	5%	24*	54*	-11%	-16%	2µM*
O=C(Nc1ccccc1)C(=O)Nc1cccnc1	14µM*	32*	53*	-16%	-19%	7%
CCn1c(NC(C)=O)nc2ccccc21	-8%	-3	-3	-6%	-23%	-7%
Cc1cccc(C(=O)NC2CCCCCCC2)c1	2%	45*	78*	-3%	-11%	-3%
CCOc1ccc(C(=O)Nc2c(C(=O)c3ccc(OC)cc3)oc3ccccc23)cc1	.	.	.	-1%	.	.
O=C(CSc1nc(-c2ccccc2)nc2cc(=O)[nH]n12)Nc1ccccc1	.	.	.	4%	.	.
CN(C)c1ccc(C2Nc3ccccc3C(=O)N2NS(C)(=O)=O)cc1 (stereo unspecified)	-3%	15*	20	2%	4%	-4%
N#CCCN1CCN(C(=S)c2ccc(-c3ccc(Cl)c(Cl)c3)o2)CC1	-2%	16	35	-31%	-22%	-20%
CCCCC(=O)Nc1cccc(-c2cn3ccsc3n2)c1	3%	34*	47*	-7%	3%	0%
Cc1ccc(S(=O)(=O)c2nc(S(=O)(=O)c3ccccc3)sc2NCCCOC(C)C)cc1	.	.	.	-5%	.	.
Cc1cc(C)cc(NC(=O)Cn2cc(C(=O)c3ccncc3)c(=O)c3cc(C)c(C)cc32)c1	.	.	.	-1%	.	.
O=C(Nc1nccs1)NC(C(F)(F)F)C(F)(F)F	0%	-6	-11	-5%	-2%	0%
C(=N\Nc1nc(-c2ccccc2)cs1)/c1ccco1	0%	38*	61*	-27%	-12%	-16%
N#Cc1c(NC(=O)C2CC(c3c(F)cccc3Cl)=NO2)sc2c1CCC2 (stereo unspecified)	-3%	23*	36*	2%	-16%	5%
Cn1cc(C(=O)C(=O)NC2CCCCC2)c2ccccc21	2%	33*	55*	-3%	-18%	.
COc1ccccc1-c1nnc(-c2ccc(N3CCOCC3)cc2)o1	-4%	35*	62*	-15%	-2%	-1%
CCOC(=O)C1(Cc2ccc(OC)cc2)CCN(C(=O)CCN2CCCC2=O)CC1	-1%	17*	19	1%	5%	0%
COc1cccc(NC(=O)CCc2nnc3n(CC(C)C)c(=O)c4ccccc4n23)c1	.	.	.	4%	.	.
O=C(Oc1ccc(Cl)c2cccnc12)N1CCOCC1	-10%	-2	-9	3%	10%	5%
COc1cc(/C=N/NC(=O)c2ccc3c(c2)OCCO3)cc(Cl)c1O	-2%	23*	17	5%	4%	.
Cc1c(CCC(=O)NCc2cccc(Cl)c2)c(=O)oc2c(C)c(O)ccc12	.	.	.	3%	.	.
CCOC(=O)CC(NC(=O)c1cc2cc(Br)cc(OC)c2oc1=O)c1ccc(OC)cc1 (stereo unspecified)	.	.	.	10%	.	.
CC(C)(C)c1ccc(C(=O)Nc2nnc3n2CCS3)cc1	.	.	.	0%	.	.
CCOc1ccc(N/C(C)=C/C(=O)c2ccc3c(c2)OCCO3)cc1	2%	56*	60*	1%	2%	?

Source: PubChem BioAssay
